Pf growth 96h: Primary qHTS for delayed death inhibitors of the malarial parasite plastid, 96 hour incubation | P. falciparum luciferase reporter growth, 96 h | Potency, µM (top dose mostly 28.7 µM), for the others: at the top dose activity change, negative = inhibition, most hits filed as inhibitors | 320,000 compounds, 6.9% hits | AID 504834, 2011; note: potency is the fitted concentration of half-maximal effect; % is set by controls: 0 for no effect and ±100 for the full control effect
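Two parasite generations (96 h, 37 C, 5% CO2) of compound exposure in infected erythrocytes (0.05% parasitemia, 2% hematocrit). Luciferase-reporter P. falciparum; decreased luminescence indicates inhibited growth, aimed at apicoplast-acting delayed death.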
Pf growth 48h: Primary qHTS for delayed death inhibitors of the malarial parasite plastid, 48 hour incubation | 310,000 compounds, 5.9% hits | AID 504832, 2011 | Potency, µM (titrated, usually from 28.7 µM), inactives show at the highest dose activity change, negative = inhibition, usual class: inhibitors | P. falciparum luciferase growth in erythrocytes, 48 h; note: potency is the fitted concentration of half-maximal effect; % is set by controls: 0 for no effect and ±100 for the full control effect
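Read-out is firefly luciferase luminescence from an integrated reporter in P. falciparum, so falling signal marks reduced parasite growth. Infected erythrocytes were at 2% hematocrit and 0.1% parasitemia (final) in Albumax-supplemented RPMI 1640.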
Shiga toxin inh: A qHTS for Small Molecule Inhibitors of Shiga Toxin; Vero cells, Shiga toxin protein synthesis inhibition reporter; inhibition, % at 38.7 µM; 290,000 compounds, 9.2% hits; in the data active = inhibition mostly above about 28%, no sharp cut-off; inactive = mostly below about 43%; note: 0% is about no effect
NS1 function inh: qHTS Assay for Inhibitors of Influenza NS1 Protein Function. 270,000 compounds, 0.4% hits. Potency, µM (titrated, usually from 46.1 µM), for inactives: at the highest dose activity, positive = more growth; calls by dose curve; note: potency is the fitted concentration of half-maximal effect; actives are rising curves; nearly all actives have a fitted effect of over 50% in size
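In this qHTS, NS1 from influenza A is expressed in budding yeast, where it slows growth. Cells are switched from glucose to 2% galactose medium (pH 6.0, -URA), treated with compound, and growth recovery is read at OD600.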
Cycloheximide cs: Cycloheximide Counterscreen for Small Molecule Inhibitors of Shiga Toxin; cell reporter, cycloheximide protein synthesis inhibition counterscreen; max response, %; 300,000 compounds, 12% hits; in the data active = max response mostly above about 13%, no sharp cut-off; inactive = mostly below about 14%; note: read at 38.3 µM for the half of the compounds with a filed dose; 0% is about no effect
FBPA Giardia inh: qHTS Assay for Inhibitors of Fructose-1,6-bisphosphate Aldolase from Giardia Lamblia; A8B2U2; purified Giardia FBPA; Potency, µM (titrated, usually from 59.6 µM), for inactives: at the highest dose activity, negative = inhibition, hits mostly inhibitors; 290,000 compounds, 0.71% hits; AID 2451, 2010; note: potency is the fitted concentration of half-maximal effect; % is set by controls: 0 for no effect and ±100 for the full control effect; nearly all actives have a fitted effect of over 55% in size
Target sequence (A8B2U2 whole entry, looked up): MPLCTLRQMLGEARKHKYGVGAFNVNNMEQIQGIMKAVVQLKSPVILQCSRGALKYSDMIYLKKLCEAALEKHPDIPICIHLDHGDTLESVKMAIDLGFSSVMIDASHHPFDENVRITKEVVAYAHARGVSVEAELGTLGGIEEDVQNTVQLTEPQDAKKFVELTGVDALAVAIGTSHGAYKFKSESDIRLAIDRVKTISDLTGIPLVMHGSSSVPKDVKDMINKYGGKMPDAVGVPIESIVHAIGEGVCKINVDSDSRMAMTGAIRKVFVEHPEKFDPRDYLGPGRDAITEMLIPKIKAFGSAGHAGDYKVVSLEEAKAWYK
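Giardia FBPA (40 nM reagent) was preincubated 10 min at RT with compound (up to 57.5 uM final), then substrate plus GAPDH/TPI/NAD/arsenate coupling system with diaphorase/resazurin was added; resorufin fluorescence (525/598 nm) was read after 20 min.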
* = called active by the depositor; i = inactive; ? = inconclusive; nt = no result given. An excerpt weighted towards active compounds, which were near 21% of everything screened. Unless noted, calls come from the whole dose curve; as a rule, active = well fitted curve in the direction sought with a large enough effect; inconclusive = small, poorly fitted or top-dose-only effect, or another doubt; inactive = no such curve, though single readings can be large; an effect the other way counts as inactive or inconclusive.

SMILES	Pf growth 96h	Pf growth 48h	Shiga toxin inh	NS1 function inh	Cycloheximide cs	FBPA Giardia inh
Cc1cccc2cc(CN(Cc3ccco3)C(c3nnnn3CCc3ccccc3)C(C)C)c(=O)[nH]c12 (configuration not stated)	-13.5%	1.85µM*	-18.0	12.5%	1.9	-16.1%
COc1ccc(/C(O)=C2/C(=O)C(=O)N(Cc3cccnc3)C2c2ccccn2)cc1 (configuration not stated)	0.9%	3.4%	61.1*	2.3%	23.7*	-2.3%
CCCOC(=O)CCCCCCCCC(O)CN1CCCCC1 (configuration not stated)	?	81.4%	-2.5	nt	-2.2	10.8%
c1ccc2[nH]c3cc4ncnc4cc3nc2c1	8.6%	62.3%	35.8*	-18.4%	27.6*	?
COc1cccc(C(=O)Nc2nc3ccccc3s2)c1	14.7µM*	323.4%	56.6*	-14.6%	35.5*	-8.8%
COc1ccc(NC(=O)c2ccccc2)c([N+](=O)[O-])c1	210.6%	172.4%	74.2*	nt	32.2*	0.7%
Cc1ccc(-c2nc(NCCN3CCOCC3)c3ccccc3n2)cc1	4.15µM*	nt	-5.9	-18.1%	0.8	2.2%
C[C@@H](CCC(=O)O)C(=O)O	nt	nt	nt	0.0%	nt	nt
CCOC(=O)c1cc(CC)sc1/N=C/C1C(=O)NC(=S)NC1=O	8.6%	9.3%	-8.7	nt	10.2	17.7µM*
Clc1ccc(Oc2ccccc2)c2ncccc12	1.5%	-0.9%	-3.8	-7.2%	-4.1	3.3%
Cc1ccc(S(=O)(=O)N2CCN(C)CC2c2ccccc2)cc1 (configuration not stated)	34.8%	16.0%	nt	nt	nt	nt
COc1c(Cl)cccc1-c1cn2ccccc2n1	295.9%	169.4%	56.6	-60.5%	34.9*	-19.8%
CCOC(=O)c1[nH]c2ccc(F)cc2c1NC(=O)C(C)N1CCc2cc(OC)c(OC)cc2C1 (configuration not stated)	?	14.7µM*	-16.7	-86.7%	-2.0	-9.2%
Cn1cccc1C(=O)OCC(=O)NC1CCS(=O)(=O)C1 (configuration not stated)	18.3%	1.47µM*	-9.2	2.3%	1.2	3.7%
COc1cccc(NC(=O)Cn2c(=O)n(-c3ccccc3)c(=O)c3sccc32)c1	16.8%	-27.6%	20.6	nt	-2.6	-0.5%
CCOC(=O)N1CCN(C(=O)CN(C2CCCCC2)S(=O)(=O)c2c(C)cc(C)cc2C)CC1	10.4µM*	nt	-10.8	-11.0%	4.7	-4.0%
Cc1cc(C(=O)OCC(=O)Nc2cc(S(=O)(=O)N(C)C)ccc2Cl)c2ccccc2n1	15.0%	12.1%	85.6*	nt	22.3	1.3%
Cc1ccc(-c2cc(C(=O)NC3CCCCC3)no2)cc1	45.7%	69.8%	16.9	-62.4%	20.0*	-11.6%
CN(C)S(=O)(=O)c1ccc(N2CCCC2)c(C(=O)N2CCN(S(=O)(=O)c3ccccc3F)CC2)c1	-29.8%	?	nt	nt	nt	nt
O=C(CSc1nc2ccccc2s1)N/N=C/c1cc([N+](=O)[O-])ccc1O	-6.6%	?	39.8*	-43.3%	16.9*	15.1%
CCC(C)(C)c1ccc(OCC(=O)Nc2ccncc2)cc1	?	-7.3%	-1.7	-72.8%	9.4	13.4%
O=C(Nc1ccc(-c2cn3ccccc3n2)cc1)c1ccc(Cl)cc1	?	9.7%	9.0	9.0%	-9.3	0.2%
COc1cccc2c(=O)n(CC(=O)NC3CCCCC3)ccc12	21.1%	19.8%	4.9	-7.4%	9.8*	-0.7%
COc1ccc(S(=O)(=O)N2CCN(C3CC4CCC3C4)CC2)cc1 (configuration not stated)	-0.9%	?	-3.8	-7.8%	-4.8	-22.9%
CC(C)c1nc2cc(C(=O)N3CCNC(=O)C3c3ccc(F)cc3)ccc2o1 (configuration not stated)	?	?	6.8	-5.1%	10.6	nt
SMILES	Pf growth 96h	Pf growth 48h	Shiga toxin inh	NS1 function inh	Cycloheximide cs	FBPA Giardia inh
COc1ccc2nc3oc(C(=O)N4CC(C)CC(C)C4)cc3cc2c1 (configuration not stated)	?	?	55.7*	-42.0%	14.2	nt
Cc1ccc(NC(=O)c2sc3nc(C)cc(C)c3c2N)cc1	0.1%	214.5%	124.9*	-6.4%	50.8*	-5.7%
CC1CCCCN1C(=O)CCNC(=O)Cn1cnc2ccccc2c1=O (configuration not stated)	?	7.2%	-11.2	-9.8%	-3.2	-0.7%
CCCCOC(=O)c1ccc(NC(=O)CSc2nnnn2C)cc1	10.4%	0.0%	1.3	1.5%	1.8	-0.5%
CCC(C(=O)NC1CCCC1)N(C(=O)Cn1nnc(-c2ccc(C)o2)n1)c1cccc(OC)c1 (configuration not stated)	?	?	9.2	-7.6%	-2.4	5.7%
CCOC(=O)c1cc(-c2ccc3c(c2)OCCO3)n[nH]1	53.1%	122.9%	61.3*	-3.8%	47.8*	-0.6%
Cc1ccc(NS(=O)(=O)c2c(C)[nH]c(C)c2C(=O)N2CCCCC2)cc1Cl	36.8%	17.5%	-5.0	1.1%	7.3	12.6%
Cc1cc(=O)oc2cc(OC(C)C(=O)N3CCCc4ccccc43)ccc12 (configuration not stated)	nt	-3.3%	60.5	-2.4%	23.5*	6.9%
COc1ccc(S(=O)(=O)N2CCC(C(=O)N[C@@H](C)C(=O)NCc3ccncc3)CC2)cc1	?	4.6%	-6.3	-5.6%	-1.8	nt
CCOC(=O)Cc1csc(NC(=O)c2ccc(Br)o2)n1	?	nt	35.6*	-54.7%	37.7*	4.7%
CC(C)Oc1ccccc1OCCCOc1cccc2cccnc12	-22.4%	-0.8%	26.9	nt	12.3	0.1%
CCOC(=O)c1cc(CC)sc1NC(=O)C(c1ccccc1)c1ccccc1	8.28µM*	?	-6.9	28.5%	-2.4	nt
CC(C)NC(=O)COc1ccc(S(=O)(=O)N2CCCC2)cc1	1.47µM*	-15.5%	-6.6	-7.2%	-1.3	6.7%
O=C(CCC(=O)Nc1nnc(C2CCCCC2)s1)Nc1ccc(F)cc1	20.7%	-0.6%	8.2	7.0%	10.6	1.2%
O=C1C(=O)N(c2ccc(O)cc2)C(c2ccccc2[N+](=O)[O-])/C1=C(\O)c1ccccc1 (configuration not stated)	11.7%	1.0%	18.2	1.4%	-1.7	-5.6%
Cc1cccc2sc(NNC(=O)c3cc(=O)c4ccccc4o3)nc12	?	?	30.8*	8.0%	12.5*	-16.5%
O=C(CN(CC1CCCO1)C(=O)CNS(=O)(=O)c1ccc(F)cc1)NCc1ccc(F)cc1 (configuration not stated)	-22.3%	14.9%	-4.7	3.7%	-3.6	nt
O=C(NC(=S)Nc1ccc(Cc2ccncc2)cc1)c1ccccc1	?	-66.1%	34.4	19.2%	36.6*	4.6%
Cc1cc(Cl)cc(Cl)c1OCCCCN(C)C	7.9%	?	-16.9	-5.2%	47.2*	-16.8%
CCOC(=O)c1ccc(NC(=S)Nc2ccc(Cl)cn2)cc1	-16.3%	87.1%	-3.8	0.5%	-1.4	-7.5%
CC(=O)/C(=N\Nc1ccccc1Cl)Sc1cccc2cccnc12	135.9%	-5.0%	1.4	-5.5%	5.2	-1.1%
CN1C(=O)NC(c2ccc(O)cc2)C(C(=O)c2cccs2)C1(O)C(F)(F)F (configuration not stated)	?	?	111.1*	-10.1%	34.4	5.8%
CC(=O)C1=C(O)C(=O)N(c2ccc(Br)cn2)C1c1ccccc1F (configuration not stated)	79.7%	22.6%	17.6	4.0%	14.2	13.7%
COc1ccc(/C=C(/CC(=O)NCc2ccc(Cl)cc2)c2nc3ccccc3s2)cc1	?	0.0%	18.6	-18.3%	19.4*	10.2%
COc1ccc(CNC(=O)C2CCN(S(=O)(=O)c3ccc4c(c3)NC(=O)C(C)S4)CC2)cc1 (configuration not stated)	?	?	17.8	2.1%	-1.9	nt

Screens from PubChem.
